Inconclusive results are not listed. Active and inactive are the calls of the source. The calls were made as follows: active = hit-call score of the fitted dose curve at least 0.9, where 1 is the maximum; inconclusive = response in the unintended direction; inactive = score below 0.9.

This test can be described thus: Tanguay_ZF_120hpf_TR_legacy: (Legacy) Oregon State University Tanguay Lab 120 Hour Post-fertilization zebrafish Assay for Touch Response (AID 2283667). In short, it runs like this:
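Binary touch-response endpoint in larvae at 120 hpf after static waterborne exposure from embryo stage (28°C, 0.64% DMSO vehicle, 5 uM trimethyltin chloride as positive control); embryos dead at 24 or 120 hpf excluded; fitted as gain versus DMSO.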
Turning to `CCOS(=O)(=O)OCC`, the result was inactive.
Turning to `c1nc[nH]n1`, the outcome was inactive.
In the case of `c1ccc2c(c1)Nc1ccccc1S2`, the result was inactive.
Consider `CSC(C)(C)C=NO`, for which the compound was called inactive.
On to `CC(C)(C)c1ccc(O)cc1`, for which the call was inactive.
`Nc1cc2c3c(c1)C(c1ccccc1)=N[C@@H](NC(=O)c1cccnc1)C(=O)N3CC2`: the compound was classed as inactive.
For the compound `CCCCN(CCCC)N=O`, the compound was called inactive.
As to `c1cc2c3c(cccc3c1)CC2`, the compound was called inactive.
For the compound `CCCCCCCc1ccc(O)cc1`, the outcome was inactive.
`CCC1(c2ccccc2)C(=O)N=C(O)NC1=O` (configuration not stated): the result was inactive.
Same read-out and setting: then `OCC1CO1` (configuration not stated), with “inactive”.
In the case of `Cc1ccc(O)cc1C`, the compound was called inactive.
Consider `CCOP(=S)(OCC)SCSCC`, for which the outcome was inactive.
Take `CCC(C)(C)c1ccc(O)cc1`: the AC50 (commonly the concentration at which the activity in the assay is half-maximal) is 48.3 µM (active).
`CC(Cc1ccc(OCC(=O)O)cc1)NCC(O)c1csc(C(F)(F)F)n1` (configuration not stated): the outcome was inactive.
As for `CCN(CC)c1ccccc1`, the outcome was inactive.
In the case of `[N-]=[N+]=[N-]`, the compound was called inactive.
Consider `O=[N+]([O-])c1ccc(Cl)c(Cl)c1`, for which the compound was called inactive.
Still for that read-out and setting: the entry for `CCOP(=S)(Oc1ccc([N+](=O)[O-])cc1)c1ccccc1` (configuration not stated) is “inactive”; for `CC(Cl)(Cl)C(=O)O` it is “inactive”.
In the case of `c1ccc(OP(Oc2ccccc2)Oc2ccccc2)cc1`, the compound was classed as inactive.
The same measure, in the same setting: the entry for `Cc1ccc(N)cc1N` is “inactive”.

(Values after PubChem BioAssay (EPA / NIEHS).)
